Measurements: PubChem BioAssay (Tox21)
Inconclusive results are not listed. Unmarked numbers belong to inactive results. Activity calls are given as the source filed them. Unless noted, the call rests on the fitted dose curve.

Experiment: Nuclear factor erythroid 2-related factor 2/antioxidant responsive element (Nrf2/ARE) small molecule agonists: qHTS cell viability counter screen in human keratinocytes (AID 1919968; active means well fitted cell-killing curve with a large enough effect in the repeat runs; further: nearly all actives have a fitted effect of over 55% in size)
Conditions: KeratinoSens HaCaT ARE cells viability, CellTiter-Fluor, 24 h; series mostly up to 92.4 µM; activity change, negative = cytotoxicity: at the top concentration
Summary of the method: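 KeratinoSens HaCaT cells, 1,500/well, preincubated 5 h, then exposed to compounds in DMSO for 23 h at 37 C/5% CO2. Viability read as CellTiter-Fluor fluorescence after 1 h, in the same wells as the ARE-luciferase read.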
On the % scale 0 is the no-effect control and ±100 the full control effect; potency means the concentration at half of the fitted maximal effect.

| SMILES | Potency | activity change, negative = cytotoxicity |
| --- | --- | --- |
| CC1(c2ccc(Oc3ccccc3)cc2)OC(=O)N(Nc2ccccc2)C1=O (stereo not given) | 27.5 µM (active) |  |
| Oc1cc(Cl)cc(Cl)c1 |  | -7.9% |
| C=CC(=O)NCNC(=O)C=C |  | 0.626% |
| COc1ccc(C(c2ccc(OC)cc2)C(Cl)(Cl)Cl)cc1 | 19.2 µM (active) |  |
| CC(C)N(C(=O)COc1nnc(C(F)(F)F)s1)c1ccc(F)cc1 |  | -2.74% |
| CCC(CC)(CNC(=O)CCCO)c1cccc(OC)c1 |  | -0.609% [at 42.5 µM] |
| Oc1cccc(Cl)c1 |  | -2.99% |
| CCOP(=S)(OCC)Oc1ccc(S(C)=O)cc1 (stereo not given) |  | 6.25% |
| O=c1[nH]c2ccccc2o1 |  | -5.35% |
| CN1C(=S)CN=C(c2ccccc2)c2cc(Cl)ccc21 |  | 5.06% [at 42.5 µM] |
| C=C(C)[C@H]1CN[C@H](C(=O)O)[C@H]1CC(=O)O |  | -4.01% [at 42.5 µM] |
| Oc1ccc(C2(c3ccc(O)cc3)c3ccccc3-c3ccccc32)cc1 | 30.6 µM (active) |  |
| C[C@@H](N)[C@@H](O)c1ccccc1 |  | 5.2% [at 42.5 µM] |
| CC(C)(Cl)[N+](=O)[O-] |  | 4.38% |
| CC[C@H](C)[C@H]1O[C@]2(C=C[C@@H]1C)C[C@@H]1C[C@@H](C/C=C(\C)[C@@H](O[C@H]3C[C@H](OC)[C@@H](O[C@H]4C[C@H](OC)[C@@H](O)[C@H](C)O4)[C@H](C)O3)[C@@H](C)/C=C/C=C3\CO[C@@H]4[C@H](O)C(C)=C[C@@H](C(=O)O1)[C@]34O)O2 | 16.1 µM (active) |  |
| Cc1ccc2nc3sc(=O)sc3nc2c1 | 3.66 µM (active) |  |
| CC1(C)CN=C(NN=C(/C=C/c2ccc(C(F)(F)F)cc2)/C=C/c2ccc(C(F)(F)F)cc2)NC1 | 12.2 µM (active) |  |
| O=[N+]([O-])c1c(Cl)c(Cl)cc(Cl)c1Cl | 43.3 µM (active) |  |
| CCCCCCCCCCCCN(C)C |  | 6.77% |
| CCCCN(CCCC)C(=S)[S-].CCCCN(CCCC)C(=S)[S-].[Zn+2] | 6.11 µM (active) |  |

| SMILES | Potency | activity change, negative = cytotoxicity |
| --- | --- | --- |
| CCN(CC)C(=S)[S-].CCN(CC)C(=S)[S-].[Zn+2] | 0.481 µM (active) |  |
| CC(Cc1ccc(O)cc1)NCC(O)c1cc(O)cc(O)c1 (stereo not given) |  | -3.54% [at 42.5 µM] |
| CC(Cc1ccc2c(c1)OCO2)NO (stereo not given) |  | 0.249% |
| CS(=O)(=O)c1ccc(C(=O)C2C(=O)CCCC2=O)c(Cl)c1COCC(F)(F)F |  | -4.62% |
| CC[C@@H](CO)NC(=O)[C@@H]1C=C2c3cccc4c3c(cn4C)C[C@H]2N(C)C1 |  | 3.47% [at 42.5 µM] |
| NC(=O)CS(=O)C(c1ccccc1)c1ccccc1 (stereo not given) |  | -2.03% [at 42.5 µM] |
| CCOP(=O)(OCC)Oc1cc(C)nc(C(C)C)n1 |  | 1.44% |
| CCOP(=S)(OCC)Oc1cc(C)nc(N(CC)CC)n1 |  | 23.7% |
| CNP(=O)(OC)Oc1ccc(C(C)(C)C)cc1Cl (stereo not given) |  | 0.526% |
| O=C1C(=O)c2cccc3cccc1c23 |  | -14.6% |
| N#Cc1cc(I)c(O)c(I)c1 |  | -18.2% |
| COC(=O)c1ccccc1S(=O)(=O)NC(=O)Nc1nc(C)nc(OC)n1 |  | -1.54% |
| c1csc(-c2ccc(-c3cccs3)s2)c1 |  | 14% |
| Cc1ccccc1OP(=O)(Oc1ccccc1C)Oc1ccccc1C |  | -6.1% |
| CCOP(=S)(S)OCC |  | 6.98% |
| CC(C)[C@H](C(=O)O[C@H](C#N)c1cccc(Oc2ccccc2)c1)c1ccc(Cl)cc1 |  | 24.7% |
| O=[N+]([O-])c1cccc2cccnc12 |  | 4.05% |
| Clc1cccc(SC2CCNCC2)n1 |  | 4.02% [at 42.5 µM] |
| CCCCC(CC)COC(=O)OOC(C)(C)C (stereo not given) |  | -2.09% |
| O=[N+]([O-])c1cc(C(F)(F)F)c(Cl)c([N+](=O)[O-])c1Cl | 24.3 µM (active) |  |

Experiment: Nuclear factor erythroid 2-related factor 2/antioxidant responsive element (Nrf2/ARE) small molecule agonists: luciferase reporter gene qHTS assay in human keratinocytes (AID 1919969); further: nearly all actives have a fitted effect of over 35% in size
Conditions: KeratinoSens HaCaT ARE-luciferase, luminescence, 24 h; series mostly up to 92.4 µM; activity, positive = activation: at the top concentration

| SMILES | activity, positive = activation | Potency |
| --- | --- | --- |
| CC1(c2ccc(Oc3ccccc3)cc2)OC(=O)N(Nc2ccccc2)C1=O (stereo not given) | -44.3% |  |
| Oc1cc(Cl)cc(Cl)c1 | 12% |  |
| C=CC(=O)NCNC(=O)C=C |  | 61.1 µM (active) |
| COc1ccc(C(c2ccc(OC)cc2)C(Cl)(Cl)Cl)cc1 |  | 27.1 µM (active) |
| CC(C)N(C(=O)COc1nnc(C(F)(F)F)s1)c1ccc(F)cc1 | 22.1% |  |
| CCC(CC)(CNC(=O)CCCO)c1cccc(OC)c1 | -3.41% [at 42.5 µM] |  |
| Oc1cccc(Cl)c1 | -5.79% |  |
| CCOP(=S)(OCC)Oc1ccc(S(C)=O)cc1 (stereo not given) | -13.4% |  |
| O=c1[nH]c2ccccc2o1 | -2.15% |  |
| CN1C(=S)CN=C(c2ccccc2)c2cc(Cl)ccc21 | -9.64% [at 42.5 µM] |  |
| C=C(C)[C@H]1CN[C@H](C(=O)O)[C@H]1CC(=O)O | -1.94% [at 42.5 µM] |  |
| Oc1ccc(C2(c3ccc(O)cc3)c3ccccc3-c3ccccc32)cc1 |  | 0.969 µM (active) |
| C[C@@H](N)[C@@H](O)c1ccccc1 | 11.6% [at 42.5 µM] |  |
| CC(C)(Cl)[N+](=O)[O-] | 28.3% |  |
| CC[C@H](C)[C@H]1O[C@]2(C=C[C@@H]1C)C[C@@H]1C[C@@H](C/C=C(\C)[C@@H](O[C@H]3C[C@H](OC)[C@@H](O[C@H]4C[C@H](OC)[C@@H](O)[C@H](C)O4)[C@H](C)O3)[C@@H](C)/C=C/C=C3\CO[C@@H]4[C@H](O)C(C)=C[C@@H](C(=O)O1)[C@]34O)O2 | -43.8% [at 42.5 µM] |  |
| Cc1ccc2nc3sc(=O)sc3nc2c1 |  | 1.64 µM (active) |
| CC1(C)CN=C(NN=C(/C=C/c2ccc(C(F)(F)F)cc2)/C=C/c2ccc(C(F)(F)F)cc2)NC1 | -40.5% |  |
| O=[N+]([O-])c1c(Cl)c(Cl)cc(Cl)c1Cl |  | 9.69 µM (active) |
| CCCCCCCCCCCCN(C)C | -22.5% |  |
| CCCCN(CCCC)C(=S)[S-].CCCCN(CCCC)C(=S)[S-].[Zn+2] |  | 1.93 µM (active) |

| SMILES | activity, positive = activation | Potency |
| --- | --- | --- |
| CCN(CC)C(=S)[S-].CCN(CC)C(=S)[S-].[Zn+2] |  | 2.41 µM (active) |
| CC(Cc1ccc(O)cc1)NCC(O)c1cc(O)cc(O)c1 (stereo not given) | -1.59% [at 42.5 µM] |  |
| CC(Cc1ccc2c(c1)OCO2)NO (stereo not given) | 5.65% |  |
| CS(=O)(=O)c1ccc(C(=O)C2C(=O)CCCC2=O)c(Cl)c1COCC(F)(F)F | -7.75% |  |
| CC[C@@H](CO)NC(=O)[C@@H]1C=C2c3cccc4c3c(cn4C)C[C@H]2N(C)C1 | -5.29% [at 42.5 µM] |  |
| NC(=O)CS(=O)C(c1ccccc1)c1ccccc1 (stereo not given) | 0.887% [at 42.5 µM] |  |
| CCOP(=O)(OCC)Oc1cc(C)nc(C(C)C)n1 | -2.65% |  |
| CCOP(=S)(OCC)Oc1cc(C)nc(N(CC)CC)n1 | 14.2% |  |
| CNP(=O)(OC)Oc1ccc(C(C)(C)C)cc1Cl (stereo not given) |  | 48.6 µM (active) |
| O=C1C(=O)c2cccc3cccc1c23 |  | 27.3 µM (active) |
| N#Cc1cc(I)c(O)c(I)c1 | 0.235% |  |
| COC(=O)c1ccccc1S(=O)(=O)NC(=O)Nc1nc(C)nc(OC)n1 | -10.9% |  |
| c1csc(-c2ccc(-c3cccs3)s2)c1 |  | 8.63 µM (active) |
| Cc1ccccc1OP(=O)(Oc1ccccc1C)Oc1ccccc1C |  | 48.8 µM (active) |
| CCOP(=S)(S)OCC |  | 64.4 µM (active) |
| CC(C)[C@H](C(=O)O[C@H](C#N)c1cccc(Oc2ccccc2)c1)c1ccc(Cl)cc1 | 4.3% |  |
| O=[N+]([O-])c1cccc2cccnc12 | 1.14% |  |
| Clc1cccc(SC2CCNCC2)n1 | 2.09% [at 42.5 µM] |  |
| CCCCC(CC)COC(=O)OOC(C)(C)C (stereo not given) | -10.9% |  |
| O=[N+]([O-])c1cc(C(F)(F)F)c(Cl)c([N+](=O)[O-])c1Cl |  | 9.69 µM (active) |
